For ten molecules, Potency, activity change, negative = inhibition and outcome results are on record in PubChem BioAssay (NCATS).

Values without a mark were called inactive. Inconclusive results are not listed. Activity calls are given as the source filed them. Unless noted, the call rests on the fitted dose curve; in most records, active means well fitted curve in the direction sought with a large enough effect; inconclusive means small, poorly fitted or top-dose-only effect, or another doubt; inactive means no such curve, though single readings can be large; an effect the other way counts as inactive or inconclusive.

The target of assay [1] is Rap guanine nucleotide exchange factor 3 (Homo sapiens) (UniProt O95398). In words: Confirmatory qHTS for antagonist of cAMP-regulated guanine nucleotide exchange factor 3 (EPAC1) (AID 1645880).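 Further: plate controls were DMSO only for no effect and full effect of the ATA control for full effect; nearly all actives have a fitted effect of over 55% in size.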 The conditions noted are these: EPAC1 Rap1B-BODIPY-GDP exchange, fluorescence; activity, negative = inhibition: at 115 µM (top of the series). The procedure, abridged: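 Nucleotide exchange uses 100 nM EPAC1, 250 nM RAP1B-BODIPY-GDP and 50 uM GDP, with compounds in a concentration-titration series. After 5 min at room temperature, fluorescence (480 nm ex/540 nm em) is read every 5 min for 30 min. Data are normalized to control ATA and DMSO.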

The target of assay [2] is Rap guanine nucleotide exchange factor 4 (Homo sapiens) (UniProt Q8WZA2). In words: Confirmatory qHTS for agonist of cAMP-regulated guanine nucleotide exchange factor 4 (EPAC2) (AID 1645884).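 Further: nucleotide exchange releases bodipy-GDP from Rap1 and this lowers its fluorescence; on the % scale 0 is the no-effect control and ±100 the full control effect; nearly all actives have a fitted effect of over 65% in size.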 In general terms: Quantitative high-throughput screening tests each substance at several concentrations.
Assay [3] deals with Rap guanine nucleotide exchange factor 3 (Homo sapiens) (UniProt O95398). Briefly: Counterscreen qHTS for antagonist of cAMP-regulated guanine nucleotide exchange factor 3 (EPAC1) (AID 1645888).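 Further: fluorescence loss as bound BODIPY-GDP is released from Rap1B; % of control where 0% means no effect.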 In short, it runs like this:
(§1)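 Rap1B–BODIPY-GDP (250 nM) with 50 uM GDP; compounds pin-transferred to 9.74 nM–152 uM final (activator) or from 7.32 nM upwards (inhibitor). Fluorescence Ex/Em 480/540 nm read at 5 and 30 min, then after adding cAMP or buffer, at room temperature.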

Assay [4] shares this target. In words: Counterscreen qHTS for agonist of cAMP-regulated guanine nucleotide exchange factor 3 (EPAC1) (AID 1645889). Further: potency means the concentration at half of the fitted maximal effect; nearly all actives have a fitted effect of over 40% in size. The procedure, abridged:
as §1
(Counterscreens check selectivity or assay interference.)

For assay [5], the target named is Rap guanine nucleotide exchange factor 4 (Homo sapiens) (UniProt Q8WZA2). Briefly: Confirmatory qHTS for antagonist of cAMP-regulated guanine nucleotide exchange factor 4 (EPAC2) (AID 1645885). Further: nearly all actives have a fitted effect of over 25% in size. Further: potency means the concentration at half of the fitted maximal effect.
Assay [6] addresses Lysosomal acid glucosylceramidase (Homo sapiens) (UniProt P04062). In words: Glucocerebrosidase-p2 (AID 348; in the data active means potency below about 10 µM; further: potency means the concentration at half of the fitted maximal effect). The following applies: purified GBA, blue fluorogenic substrate, 40 min. In short, it runs like this:
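Compounds titrated from 0.6 nM upwards against 0.2 nM enzyme in pH 5.9 citric acid/KH2PO4, taurocholate, tween-20; blue fluorogenic substrate 80 uM, 40 min room temperature, stopped and read Ex 365/Em 440 for AC50.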

Assay [7] in a line: AP1 Signaling Pathway (AID 357; active means well fitted curve in either direction with a large enough effect, not every such curve was filed as active; further: on the % scale 0 is the no-effect control and ±100 the full control effect). The conditions noted are these: ME-180 (cervical carcinoma) AP-1-bla reporter, EGF-induced, beta-lactamase ratio, 5 h; at 7.69 µM (top of the series) unless noted. The procedure, abridged:
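ME-180 cells with beta-lactamase reporter under AP-1 response element, stimulated with EC50 EGF; compounds tested in titration series, 5 h at 37 °C. CCF4 substrate added 2.5 h at room temperature; 460/530 nm emission ratio gave %activity and AC50.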

Assay [8] deals with Cytochrome P450 1A2 (Homo sapiens) (UniProt P05177). In words: p450-cyp1a2 (AID 410; calls by dose curve; further: potency means the concentration at half of the fitted maximal effect). In short, it runs like this:
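20nM CYP1A2 with 100uM Luciferin-ME (at Km) in 100mM KPO4; compound preincubated 10 min, NADPH regeneration added, 60 min at room temperature. Luciferin quantified by luminescence after detection reagent; normalized to 57 uM furafylline.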

Assay [9] in a line: NFAT Signaling Pathway (AID 444; active means well fitted curve in either direction with a large enough effect, not every such curve was filed as active;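 further: carbachol stimulus at about its EC50 of 1 µM final; on the % scale 0 is the no-effect control and ±100 the full control effect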). The conditions noted are these: Jurkat NFAT-bla M1, carbachol, beta-lactamase ratio, 5 h; at 7.69 µM (top of the series) unless noted. In short, it runs like this: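 Jurkat cells with NFAT-driven β-lactamase reporter and co-expressed M1 receptor, stimulated with carbachol (final 1 uM, ~EC50), compound titration, 5 h at 37 °C. CCF4 loaded 1 h at RT; 460/530 nm ratio gave %activity and AC50.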

Assay [10] can be described thus: Stat Signaling Pathway (AID 446; active means well fitted curve in either direction with a large enough effect, not every such curve was filed as active;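 further: ME-180 cervical cancer cells given 40 pM IL-6 alongside compound; SIE-controlled beta-lactamase reporter measured as 460/530 nm FRET emission ratio; on the % scale 0 is the no-effect control and ±100 the full control effect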). In short, it runs like this:
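ME-180 SIE-bla cells; overnight plating; cpd + IL-6 40 pM, 5 h, 37 C; LiveBLAzer 2.5 h RT; 460/530 nm emission ratio. Normalized to 300 pM IL-6 and 125 nM JAK inhibitor controls.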

For assay [11], the target named is Glucocorticoid receptor (Homo sapiens) (UniProt P04150). In words: GR-EFC Redistribution (AID 451; calls by dose curve; further: potency means the concentration at half of the fitted maximal effect). The conditions noted are these: CHO-K1 GR-EFC translocation, beta-gal luminescence, 2 h. The procedure, abridged: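 CHO-K1 cells expressing nuclear EA and GR-ED fragments of b-gal; compounds titrated up to 46 uM final, 2 h at 37 C. GR nuclear translocation read as complemented b-gal luminescence after 1 h RT detection.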

The target of assay [12] is Mitogen-activated protein kinase 10 (Mus musculus) (UniProt Q61831). In words: JNK3 AlphaScreen Assay (AID 530; active means well fitted curve in either direction with a large enough effect, not every such curve was filed as active;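 further: kinase came from lysate of stimulated human HepG2 cells; signal reports phosphorylation of biotinylated GST-cJun 1-79 at Ser73 with 10 µM ATP; on the % scale 0 is the no-effect control and ±100 the full control effect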). The procedure, abridged:
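Pre-activated (IL-1β/TNFα) JNK3 in HepG2 lysates phosphorylates biotin-GST-cJun(1-79), 10 uM ATP; anti-phospho-cJun(Ser73) AlphaScreen read at room temperature, pH 7.6 Tris buffer. Compounds pre-incubated 15 min as titrations.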
Background: Bead proximity is the source of the signal in Alpha formats.

Assay [13] addresses 3',5'-cyclic-AMP phosphodiesterase 4B (Homo sapiens) (UniProt Q07343). Briefly: qHTS Assay for Inhibitors of PDE-IV (AID 607; active means well fitted activation curve with a large enough effect in the main read-out, with a control signal flat, not every such curve was filed as active; further: % of control where 0% means no effect). In short, it runs like this: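 ACTOne HEK293 cells carry a modified cAMP-gated CNG channel and express endogenous PDE4; plated 1000 cells/well, compounds up to 22.9 uM final. Membrane-potential dye fluorescence (ex 535/em 590) was read; parental cells received 10 uM forskolin + 100 uM RO 20-1724.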

In assay [14] the target is Cytochrome P450 2C19 (Homo sapiens) (UniProt P33261). In words: qHTS Assay for Inhibitors and Substrates of Cytochrome P450 2C19 (AID 899). Further: potency means the concentration at half of the fitted maximal effect; nearly all actives have a fitted effect of over 60% in size. The procedure, abridged:
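Luminescent read-out of luciferin formed from Luciferin-H EGE (10uM, equal to KM). Enzyme 5nM in 50mM KPO4; compound added, 10 min at 37C, then NADPH regenerating system for 60 min at 37C. Full inhibition defined by 57uM ketoconazole.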

In assay [15] the target is Guanine nucleotide-binding protein G(i) subunit alpha-1 (Homo sapiens) (UniProt P63096). In words: qHTS Assay for Inhibitors of RGS12 GoLoco Motif Activity (Green Fluorophore) (AID 879). Further: potency means the concentration at half of the fitted maximal effect. The procedure, abridged:
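Fluorescence polarization assay: 50 nM Gαi1 with 10 nM FITC-labeled RGS12 GoLoco peptide in 10 mM Tris pH 7.5, 150 mM NaCl, 0.1 mM GDP, 0.05% NP40, 10 min at room temperature with compound.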

Assay [16] in a line: qHTS Assay for Identification of Small Molecule Antagonists for Thrombopoietin (TPO) Signaling Pathway (AID 918). Further: potency means the concentration at half of the fitted maximal effect; nearly all actives have a fitted effect of over 60% in size. The following applies: TPO-dependent cell signaling reporter, antagonist mode. In short, it runs like this:
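Murine Ba/F3 cells expressing human TPO receptor and a Glycoprotein IIb promoter-luciferase reporter, IL-3-starved overnight, treated with compound plus TPO at EC50 (26 pM final). After 24 h at 37 C, luminescence read to detect inhibitors.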

Assay [17] has as its target Pyruvate kinase (Leishmania mexicana) (UniProt Q27686). Briefly: qHTS Validation Assay for Inhibitors of Leishmania Mexicana Pyruvate Kinase (AID 945).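 Further: 0% = DMSO only neutral control wells.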 The procedure, abridged:
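LmPYK E451W 0.2 nM; 0.5 mM PEP, 0.1 mM ADP, 7 mM MgCl2, 50 mM KCl, imidazole pH 7.2, 0.01% Tween 20, 0.05% BSA; 1 h RT; PKLight luminescence; DMSO-normalized.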

Assay [18] addresses Pyruvate kinase PKM (Homo sapiens) (UniProt P14618). In words: qHTS Assay for Activators of Human Muscle Pyruvate Kinase (AID 954; active means well fitted curve in the direction sought with a large enough effect, not every such curve was filed as active;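 further: 0% = uninhibited enzyme and -100% = no enzyme or full thiadiazolimine inhibition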). The procedure, abridged:
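Luminescence from a luciferase ATP-detection/stop reagent reported PKM2 activity. Reactions contained 0.1 nM purified human enzyme, 0.5 mM PEP, 0.1 mM ADP and 7 mM MgCl2 at pH 7.2, run 1 h at RT.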

Assay [19] deals with Alpha-galactosidase A (Homo sapiens) (UniProt P06280). Briefly: Counterscreen for Glucocerebrosidase Inhibitors: qHTS Assay for Human alpha-Galactosidase at pH 4.5 (AID 992). Further: 0% is about no effect. In short, it runs like this:
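Enzyme at 2 nM final was combined with compound (0.7 nM to 77 uM) and 80 uM 4-methylumbelliferyl alpha-D-galactopyranoside in 50 mM citric acid, 0.005% Tween-20, pH 4.5. After 20 min at room temperature, fluorescence was read (Ex 365/Em 440 nm); AC50 came from Hill fits.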

Assay [20] concerns the target alpha-glucosidase (Oryza sativa, rice) (UniProt Q653V4). In words: Counterscreen for Glucocerebrosidase Inhibitors: qHTS Assay for Rice alpha-Glucosidase at pH 5.0 (AID 997).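 Further: 0% = full activity with enzyme and -100% = basal without enzyme.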 The procedure, abridged:
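Rice alpha-glucosidase (4 nM final) with 400 uM 4-methylumbelliferyl-alpha-D-glucopyranoside in citrate buffer pH 5.0, 20 min at room temperature, stopped at pH 10; fluorescence 365/440 nm, compounds 0.7 nM–77 uM, AC50 from Hill fits.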

The target in assay [21] is Tumor susceptibility gene 101 protein (Homo sapiens) (UniProt Q99816). Briefly: qHTS Assay for Iinhibitors of HIV-1 Budding by Blocking the Interaction of PTAP/TSG101: Hit Validation (AID 651600). Further: nearly all actives have a fitted effect of over 70% in size. Further: potency means the concentration at half of the fitted maximal effect. In short, it runs like this: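 Displacement of a FITC-labeled PTAP-motif peptide (50 nM) from the Tsg101 binding domain (10 uM) was monitored by fluorescence polarization after a 20 min room-temperature incubation.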
Sequence of Tumor susceptibility gene 101 protein (Homo sapiens) (Q99816 whole entry, looked up, the tested form may be a part): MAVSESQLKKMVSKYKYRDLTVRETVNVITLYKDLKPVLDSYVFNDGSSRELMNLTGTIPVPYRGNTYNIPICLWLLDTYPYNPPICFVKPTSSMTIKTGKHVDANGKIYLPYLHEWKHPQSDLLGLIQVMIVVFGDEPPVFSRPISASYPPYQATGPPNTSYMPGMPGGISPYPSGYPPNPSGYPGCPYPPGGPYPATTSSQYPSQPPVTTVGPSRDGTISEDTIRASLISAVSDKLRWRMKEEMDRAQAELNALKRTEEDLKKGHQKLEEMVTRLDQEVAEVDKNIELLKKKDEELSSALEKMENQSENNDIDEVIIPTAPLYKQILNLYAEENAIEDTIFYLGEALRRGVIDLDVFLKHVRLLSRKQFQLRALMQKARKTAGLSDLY

Sequence of Rap guanine nucleotide exchange factor 3 (Homo sapiens) (O95398 whole entry, looked up): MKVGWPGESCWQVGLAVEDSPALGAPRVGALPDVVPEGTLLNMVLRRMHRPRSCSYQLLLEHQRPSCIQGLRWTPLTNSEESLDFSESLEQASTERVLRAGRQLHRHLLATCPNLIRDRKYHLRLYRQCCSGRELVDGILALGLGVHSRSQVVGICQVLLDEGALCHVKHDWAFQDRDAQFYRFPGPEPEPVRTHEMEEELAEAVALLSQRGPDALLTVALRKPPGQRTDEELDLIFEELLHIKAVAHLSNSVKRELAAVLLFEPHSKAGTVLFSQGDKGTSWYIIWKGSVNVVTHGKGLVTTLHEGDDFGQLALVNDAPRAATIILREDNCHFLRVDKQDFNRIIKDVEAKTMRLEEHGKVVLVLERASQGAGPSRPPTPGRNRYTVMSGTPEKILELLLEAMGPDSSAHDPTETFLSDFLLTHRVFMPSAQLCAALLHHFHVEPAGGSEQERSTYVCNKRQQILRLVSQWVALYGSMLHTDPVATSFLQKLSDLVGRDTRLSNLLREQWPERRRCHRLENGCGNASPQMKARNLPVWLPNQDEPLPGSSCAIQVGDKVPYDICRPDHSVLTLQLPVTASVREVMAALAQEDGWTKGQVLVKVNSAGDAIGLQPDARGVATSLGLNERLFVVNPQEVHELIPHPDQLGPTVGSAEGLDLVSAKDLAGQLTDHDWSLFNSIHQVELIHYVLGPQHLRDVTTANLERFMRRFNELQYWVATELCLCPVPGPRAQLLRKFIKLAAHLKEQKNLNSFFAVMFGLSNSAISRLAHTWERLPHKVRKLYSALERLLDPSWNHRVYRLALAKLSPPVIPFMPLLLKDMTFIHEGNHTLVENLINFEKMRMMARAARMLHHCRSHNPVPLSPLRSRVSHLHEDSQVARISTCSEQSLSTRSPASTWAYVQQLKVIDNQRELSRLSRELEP
Sequence of Rap guanine nucleotide exchange factor 4 (Homo sapiens) (Q8WZA2 whole entry, looked up): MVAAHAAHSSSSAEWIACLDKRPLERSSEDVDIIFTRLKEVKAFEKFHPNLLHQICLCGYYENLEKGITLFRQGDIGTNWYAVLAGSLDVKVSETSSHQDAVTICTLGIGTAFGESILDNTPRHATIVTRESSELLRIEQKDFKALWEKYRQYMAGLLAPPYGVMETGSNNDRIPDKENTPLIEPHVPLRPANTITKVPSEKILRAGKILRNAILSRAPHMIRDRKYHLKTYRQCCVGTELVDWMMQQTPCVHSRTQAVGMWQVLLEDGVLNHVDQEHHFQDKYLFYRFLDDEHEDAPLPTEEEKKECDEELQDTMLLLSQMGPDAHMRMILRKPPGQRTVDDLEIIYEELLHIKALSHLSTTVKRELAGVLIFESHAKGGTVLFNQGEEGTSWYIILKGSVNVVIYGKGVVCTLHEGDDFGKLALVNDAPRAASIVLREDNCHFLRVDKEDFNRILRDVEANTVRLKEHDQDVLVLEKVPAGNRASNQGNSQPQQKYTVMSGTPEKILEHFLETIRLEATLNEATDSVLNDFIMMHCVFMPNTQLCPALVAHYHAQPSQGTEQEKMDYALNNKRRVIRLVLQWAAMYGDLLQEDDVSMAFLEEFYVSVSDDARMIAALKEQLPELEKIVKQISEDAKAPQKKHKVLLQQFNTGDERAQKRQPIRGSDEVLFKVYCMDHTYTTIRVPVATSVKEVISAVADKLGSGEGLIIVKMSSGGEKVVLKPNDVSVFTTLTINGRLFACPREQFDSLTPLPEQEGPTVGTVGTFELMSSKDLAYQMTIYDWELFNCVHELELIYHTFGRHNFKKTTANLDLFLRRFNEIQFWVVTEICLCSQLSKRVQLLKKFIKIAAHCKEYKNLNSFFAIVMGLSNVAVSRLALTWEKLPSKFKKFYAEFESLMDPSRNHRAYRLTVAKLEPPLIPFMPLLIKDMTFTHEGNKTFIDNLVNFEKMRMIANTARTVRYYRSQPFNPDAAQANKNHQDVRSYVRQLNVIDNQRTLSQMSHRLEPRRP
Sequence of Glucocorticoid receptor (Homo sapiens) (P04150 whole entry, looked up, the tested form may be a part): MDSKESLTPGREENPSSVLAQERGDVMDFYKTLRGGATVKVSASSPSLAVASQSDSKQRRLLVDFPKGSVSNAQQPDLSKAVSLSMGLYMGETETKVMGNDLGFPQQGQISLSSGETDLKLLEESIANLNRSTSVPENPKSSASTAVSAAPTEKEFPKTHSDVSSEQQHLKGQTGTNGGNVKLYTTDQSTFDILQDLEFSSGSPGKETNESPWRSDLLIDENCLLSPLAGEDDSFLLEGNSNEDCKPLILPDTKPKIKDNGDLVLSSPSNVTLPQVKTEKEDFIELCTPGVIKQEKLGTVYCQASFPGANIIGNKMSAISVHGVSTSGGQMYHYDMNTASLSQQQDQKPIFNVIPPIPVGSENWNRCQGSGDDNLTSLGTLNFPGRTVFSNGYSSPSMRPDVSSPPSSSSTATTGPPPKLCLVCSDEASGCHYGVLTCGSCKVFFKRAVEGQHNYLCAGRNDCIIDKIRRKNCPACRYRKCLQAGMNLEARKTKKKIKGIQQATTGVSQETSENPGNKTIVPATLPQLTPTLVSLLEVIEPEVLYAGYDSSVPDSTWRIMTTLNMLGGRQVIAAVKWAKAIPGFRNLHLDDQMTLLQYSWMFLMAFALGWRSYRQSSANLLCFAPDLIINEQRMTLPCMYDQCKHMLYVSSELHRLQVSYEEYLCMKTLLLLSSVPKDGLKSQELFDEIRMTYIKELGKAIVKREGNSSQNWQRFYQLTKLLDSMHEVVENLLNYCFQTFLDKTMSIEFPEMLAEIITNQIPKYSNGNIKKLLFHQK
Sequence of Cytochrome P450 1A2 (Homo sapiens) (P05177 whole entry, looked up): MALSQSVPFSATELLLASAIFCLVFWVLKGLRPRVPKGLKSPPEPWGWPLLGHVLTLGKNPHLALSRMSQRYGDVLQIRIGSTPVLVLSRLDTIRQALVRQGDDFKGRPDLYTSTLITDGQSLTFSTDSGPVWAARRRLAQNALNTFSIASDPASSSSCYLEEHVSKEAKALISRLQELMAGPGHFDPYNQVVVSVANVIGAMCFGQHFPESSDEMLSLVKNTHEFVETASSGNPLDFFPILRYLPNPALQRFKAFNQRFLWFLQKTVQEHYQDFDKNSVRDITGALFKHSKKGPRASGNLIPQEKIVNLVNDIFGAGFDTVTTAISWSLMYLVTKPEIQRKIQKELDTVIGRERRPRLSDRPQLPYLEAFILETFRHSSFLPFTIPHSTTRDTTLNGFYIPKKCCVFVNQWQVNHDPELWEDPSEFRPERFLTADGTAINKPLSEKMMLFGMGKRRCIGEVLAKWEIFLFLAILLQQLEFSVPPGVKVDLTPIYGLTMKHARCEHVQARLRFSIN
Sequence of 3',5'-cyclic-AMP phosphodiesterase 4B (Homo sapiens) (Q07343 whole entry, looked up): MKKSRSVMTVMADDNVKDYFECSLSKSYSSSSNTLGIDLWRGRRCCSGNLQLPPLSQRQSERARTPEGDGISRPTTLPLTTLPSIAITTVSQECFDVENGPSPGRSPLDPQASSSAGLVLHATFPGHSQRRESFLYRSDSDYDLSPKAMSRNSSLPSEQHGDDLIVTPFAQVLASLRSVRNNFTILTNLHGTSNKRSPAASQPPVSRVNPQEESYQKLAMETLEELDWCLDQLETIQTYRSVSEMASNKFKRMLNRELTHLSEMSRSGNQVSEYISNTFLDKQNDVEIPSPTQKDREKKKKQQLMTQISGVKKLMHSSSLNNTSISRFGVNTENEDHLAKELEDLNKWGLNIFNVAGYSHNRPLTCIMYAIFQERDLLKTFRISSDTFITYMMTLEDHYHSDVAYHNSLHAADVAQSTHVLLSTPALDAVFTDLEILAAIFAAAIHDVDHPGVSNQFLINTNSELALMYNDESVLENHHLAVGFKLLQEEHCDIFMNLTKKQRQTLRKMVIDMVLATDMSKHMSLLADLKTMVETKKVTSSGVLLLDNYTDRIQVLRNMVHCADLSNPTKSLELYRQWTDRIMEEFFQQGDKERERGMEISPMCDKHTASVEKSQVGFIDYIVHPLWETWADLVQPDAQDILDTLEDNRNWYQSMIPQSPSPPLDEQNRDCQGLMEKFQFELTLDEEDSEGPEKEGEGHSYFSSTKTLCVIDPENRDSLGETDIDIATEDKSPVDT
Sequence of Pyruvate kinase (Leishmania mexicana) (Q27686 2-499 E452W): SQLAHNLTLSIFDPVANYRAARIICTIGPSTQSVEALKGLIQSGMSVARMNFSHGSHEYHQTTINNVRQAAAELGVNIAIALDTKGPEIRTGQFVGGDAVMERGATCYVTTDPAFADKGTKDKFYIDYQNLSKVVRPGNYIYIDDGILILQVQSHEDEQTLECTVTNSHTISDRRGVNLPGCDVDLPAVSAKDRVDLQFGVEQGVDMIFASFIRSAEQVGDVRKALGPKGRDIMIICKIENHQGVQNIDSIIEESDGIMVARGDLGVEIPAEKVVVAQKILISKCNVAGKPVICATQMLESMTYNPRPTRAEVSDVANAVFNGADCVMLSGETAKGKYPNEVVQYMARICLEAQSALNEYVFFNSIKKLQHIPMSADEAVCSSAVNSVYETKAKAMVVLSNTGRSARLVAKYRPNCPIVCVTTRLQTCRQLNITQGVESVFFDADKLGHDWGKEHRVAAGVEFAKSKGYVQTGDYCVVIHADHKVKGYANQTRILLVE

`COC(=O)CCc1nc2cc(Cl)ccc2n(Cc2ccccc2)c1=O`: the Potency entry in [1], in assay [2] and in [3] was “inactive” throughout.

On to `COc1cccc(C(=O)c2sc3nc(-c4ccccc4)cc(C(F)(F)F)c3c2N)c1`, for which the Potency result in assay [1], in assay [2] and in [3] was “inactive” throughout. The Potency in assay [4] is 56.2 µM (active).

On to `COc1ccc2c(c1)C(=O)CCC2c1ccccc1` (stereo unspecified), for which the Potency result in [1], in assay [5] and in assay [3] was “inactive” throughout.

Take `CCN(CC)c1ccc(C=C2SC(=S)NC2=O)cc1`: the Potency result in [1] and in [3] was “inactive” throughout. Further, the Potency in assay [5] was 84.9 µM (active).

As for `O=C1/C(=C\c2cc(Cl)c(O)c(Cl)c2)SC(=S)N1Cc1ccccc1`, the Potency entry in assay [1], in assay [5] and in assay [3] was “inactive” in each case.

As for `N=C(N)c1ccc(N=Nc2c(O)ccc3c2[nH]c2ccccc23)cc1`, the Potency in [6] is above 11.4 µM; in [8], 1.58 µM (active); in assay [11], above 9.22 µM; in [14], 1.26 µM (active). Further, the activity change, negative = inhibition in assay [7] was 13.5%; in assay [9] it was 8.15%; in assay [12] it was -6.35% [at 11.4 µM]. Also, the outcome in assay [10] was inactive. Besides, in assay [13], the Potency entry was “inactive”.

Regarding `CC(=O)[C@@]1(O)Cc2c(O)c3c(c(O)c2[C@H](O[C@H]2C[C@H](N)[C@H](O)[C@H](C)O2)C1)C(=O)c1ccccc1C3=O`, the activity change, negative = inhibition in assay [7] is -110% [at 38 µM] (active); in assay [9] it was -116% [at 38 µM] (active). In addition, the Potency was 20 µM (active) in assay [8], above 46 µM in assay [11], 0.02 µM (active) in assay [15] and 0.0251 µM (active) in assay [16]. For the same molecule, the Potency entry in assay [12] and in assay [13] was “inactive” each time. The outcome in [17], in assay [18], in assay [19] and in assay [20] was inactive.

`CCCCn1c(=O)[nH]c2nc3cc(N)ccc3nc2c1=O`: the Potency in assay [21] was 6.51 µM (active).

As to `CCN(CC)c1ccc(/C=C/C(=O)c2ccc(Br)cc2)cc1`, the Potency entry in assay [21] is “inactive”.

With `Cc1ccc2c(c1)N(Cc1cccc(F)c1)C(=O)C(C)O2` (stereo unspecified), the Potency entry in assay [1] and in assay [3] was “inactive” throughout.
